From PubChem
HCMV inh – qHTS Assay for inhibitors of the human cytomegalovirus (HCMV); HFF cells, HCMV-luciferase reporter, 72 h; stronger effect = lower value; 410,000 compounds, 4.5% hits; activity change, negative = inhibition, % at 57.5 µM; in the data active = activity change below about -60%; inconclusive = no clear call, values can overlap the other calls; inactive = above about -39%
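HFF cells seeded 16 h at 37C, treated with compounds, infected with luciferase-reporter HCMV at MOI 1 PFU/cell; luciferase read at 72 h post infection, normalized to buffer-only and Salinomycin controls.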
Pf growth 48h – Primary qHTS for delayed death inhibitors of the malarial parasite plastid, 48 hour incubation; 310,000 compounds, 5.9% hits; P. falciparum luciferase growth in erythrocytes, 48 h; Potency, µM (series often up to 28.7 µM), hits mostly inhibitors; AID 504832, 2011
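In quantitative HTS format, infected erythrocytes bearing luciferase-reporter parasites were treated for a single generation at 37 C. Luminescence after adding detection reagent served as the growth measure.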
Sm TGR block – qHTS Assay for the Inhibitors of Schistosoma Mansoni Peroxiredoxins; Schistosoma mansoni thioredoxin glutathione reductase (TGR), Q962Y6; purified TGR, DTNB reduction, TNB absorbance 405 nm; Potency, µM (series often up to 114 µM), most hits filed as inhibitors; 360,000 compounds, 3% hits; AID 485364, 2010; note: nearly all actives have a fitted effect of over 60% in size
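First, TGR (20 nM dispensed) and NADPH were mixed with compound. Second, a 15 min room-temperature incubation followed. Third, further NADPH and then DTNB were added to start the reaction. Finally, TNB absorbance was monitored kinetically.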
HCV inhibitor – qHTS Assay for Inhibitors of Hepatitis C Virus (HCV); 340,000 compounds, 3.4% hits; Huh7.5.1 HCVcc-Cre infection, luciferase reporter, 44 h; Potency, µM (titrated, usually from 41.8 µM), hits mostly inhibitors; AID 651820, 2012
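Antiviral activity was scored by luciferase reporter output from cells infected with HCVcc-Cre (~0.5 moi) in presence of compound, 44 h infection period, cells seeded 1,000/well 4 h prior.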
Pf growth 96h – Primary qHTS for delayed death inhibitors of the malarial parasite plastid, 96 hour incubation; P. falciparum luciferase reporter growth, 96 h; Potency, µM (series often up to 28.7 µM), most hits filed as inhibitors; 320,000 compounds, 6.9% hits; AID 504834, 2011
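Delayed-death screen, second-generation endpoint: infected erythrocytes, 2% hematocrit, 0.05% parasitemia final; 96 hours at 37 C, 5% CO2; luciferase detection reagent; luminescence decrease equals reduced growth.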
SARS PLP yeast – qHTS of Yeast-based Assay for SARS-CoV PLP; S. cerevisiae expressing SARS-CoV PLpro, growth rescue; Potency, µM (doses to about 32.9 µM), most hits filed as activators; 330,000 compounds, 0.19% hits; AID 485353, 2010; calls by dose curve; note: nearly all actives have a fitted effect of over 55% in size
Of the large screens only hits and unclear results are named; the others gave an inactive call. Compounds with a hit are over-represented: about 15% of the library has one in this group of screens. Unless noted, calls come from the whole dose curve; as a rule, active = well fitted curve in the direction sought with a large enough effect; inconclusive = small, poorly fitted or top-dose-only effect, or another doubt; inactive = no such curve, though single readings can be large; an effect the other way counts as inactive or inconclusive.

COc1ccc([C@@H]2[C@@H]3C(=O)N(C(C)(C)C)C(=O)[C@@H]3[C@]3(Cc4ccc(Cl)cc4)C(=O)N(c4cccc(F)c4)C(=O)N23)cc1	Pf growth 48h 5.9µM, Pf growth 96h 9.3µM
O=C(Nc1nc(-c2ccccn2)cs1)c1ccc(Cl)s1	HCMV inh -96, HCV inhibitor inconclusive, Pf growth 96h 0.37µM, SARS PLP yeast inconclusive (no result: Pf growth 48h)
CC(C)CCC1=NN(C(=O)c2ccco2)C(O)(C(F)(F)F)C1 (stereo unspecified)	Pf growth 48h inconclusive, Pf growth 96h inconclusive
NS(=O)(=O)c1ccc(N=Nc2c(-c3ccccc3)[nH]n(-c3nc(-c4ccccc4)cs3)c2=O)cc1	HCV inhibitor 6.3µM
COc1ccc2oc3c(ccc[n+]3C)c(=O)c2c1	none (no result: Pf growth 48h, Sm TGR block, HCV inhibitor, Pf growth 96h, SARS PLP yeast)
CCc1sc(C(=O)Nc2nc(-c3ccccn3)cs2)cc1C	HCV inhibitor 18µM (no result: HCMV inh, Pf growth 48h, Sm TGR block, Pf growth 96h)
CC(C)(C)C(=O)CSc1ccc(S(=O)(=O)N2CCN(Cc3ccccc3)CC2)cn1	Pf growth 48h inconclusive, Pf growth 96h inconclusive
COc1ccc(C(=O)N2CCN(c3ccc(NC(=O)c4cccnc4)cc3)CC2)cc1	none
CC(=O)c1ccc(N2CCN(C(=O)c3cn(Cc4ccccc4)nc3-c3cccnc3)CC2)c(F)c1	Pf growth 48h 13µM, HCV inhibitor inconclusive, Pf growth 96h 9.3µM
Cc1ccc(C2CC2c2n[nH]c(=S)n2-c2ccc(C)cc2)cc1 (stereo unspecified)	HCV inhibitor 25µM, SARS PLP yeast inconclusive (no result: Pf growth 96h)
Cc1ccc(-c2nn[nH]n2)o1	Sm TGR block 44.7µM, Pf growth 96h inconclusive
COC(=O)c1cc2c(c3c4cc(OC)ccc4n(S(C)(=O)=O)c13)C(=O)N(C)C2	none (no result: Pf growth 48h, Sm TGR block, HCV inhibitor, Pf growth 96h, SARS PLP yeast)
O=C(c1ccccc1Br)N(Cc1ccccc1)c1ccccc1	HCMV inh -62, Pf growth 48h inconclusive
Cc1c(NC(=O)c2cccc(-c3cc4ccccc4oc3=O)c2)cccc1-c1nc2ncccc2o1	HCMV inh -67.6, Pf growth 48h inconclusive, HCV inhibitor inconclusive, Pf growth 96h inconclusive
CC1(C)COC(c2ccc(F)c([N+](=O)[O-])c2)=N1	Sm TGR block 50µM, HCV inhibitor inconclusive, Pf growth 96h inconclusive
O=C(O)c1cccc(-n2c(O)c(C=C3N=c4ccccc4=N3)sc2=S)c1	Pf growth 48h 12µM, Pf growth 96h inconclusive
Cc1ccc2nc3c(nc2c1C)C(O)=C3O	Sm TGR block 7.9µM
O=C(Nc1nc(-c2ccc(-c3ccccc3)cc2)cs1)C1=COCCO1	HCMV inh -64
C=CCSc1nnc(COc2ccc(=O)n(-c3ccccc3)n2)n1CC	HCMV inh -93.1, Pf growth 96h inconclusive
CC1=C(C(=O)Nc2ccccc2)C(c2ccc(C)o2)n2c(s/c(=C/c3ccccc3)c2=O)=N1 (stereo unspecified)	HCMV inh inconclusive, Pf growth 96h inconclusive (no result: Pf growth 48h)
COC(=O)c1c(NC(=O)c2ccco2)sc(C)c1C	HCV inhibitor inconclusive (no result: Pf growth 96h)
CCOc1ccc(Cn2c(CNS(=O)(=O)c3ccc(C(C)(C)C)cc3)nc3cccnc32)cc1	none (no result: Pf growth 48h, HCV inhibitor, Pf growth 96h, SARS PLP yeast)
Cc1cccc(N2CCN(C(c3ccc(F)cc3)c3nnc(-c4ccccc4)o3)CC2)c1C (stereo unspecified)	none (no result: Pf growth 48h, HCV inhibitor, Pf growth 96h, SARS PLP yeast)
Cn1c(SCc2ccc(C(=O)Nc3nccs3)cc2)nnc1-c1ccccc1	Pf growth 48h 2.3µM (no result: Pf growth 96h)
COc1ccc(NC(=O)CS(=O)(=O)Cc2nc(-c3ccc(C)cc3)oc2C)cc1	SARS PLP yeast inconclusive
O=C(NCCN1CCCCC1)Nc1cccc(Cl)c1Cl	Pf growth 96h 13µM
Nc1c(/C=C2/C=CC(=O)C(O)=C2)c(=O)nc2sc(CC(=O)N3CCCCC3)nn12	SARS PLP yeast 11µM
CC(OC(=O)c1ccc(S(=O)(=O)N2CCCCC2)cc1)C(=O)NC1CCCCC1C (stereo unspecified)	none
Cn1ccc2c(-c3cccc(C=O)c3)cc3c(c21)C1CCC3O1 (stereo unspecified)	none (no result: Pf growth 48h, Sm TGR block, HCV inhibitor, Pf growth 96h, SARS PLP yeast)
COc1ccc(Cn2c(=O)[nH]c3cc(C(=O)Nc4ccccc4C)ccc32)cc1	HCMV inh inconclusive
N#CCC(=O)Nc1ccc(C(=O)OCC(=O)c2ccc3c(c2)NC(=O)CO3)cc1	Pf growth 48h 13µM, Pf growth 96h inconclusive
O=C(CCc1ccc(S(=O)(=O)N2CCOCC2)cc1)Nc1ccc(N2CCOCC2)cc1	Pf growth 48h inconclusive, Sm TGR block inconclusive, Pf growth 96h inconclusive (no result: SARS PLP yeast)
Clc1ccc(CO/N=C(\Cn2ccnc2)c2ccc(Cl)cc2Cl)c(Cl)c1	Pf growth 48h 4.3µM, Pf growth 96h 1.9µM (no result: HCMV inh, Sm TGR block, HCV inhibitor, SARS PLP yeast)
CCOc1ccc(CCNC(=O)Cn2nc(C)c3c(C)n(-c4ccccc4)nc3c2=O)cc1OCC	HCV inhibitor inconclusive, Pf growth 96h inconclusive
Cc1nnc(SCC(=O)Nc2cc(Cl)ccc2Cl)n1CC1CCCO1 (stereo unspecified)	none
CCCS(=O)(=O)NC(=O)C1(C)CCN(C(=O)c2ccc(C#N)cc2)C1 (stereo unspecified)	none (no result: Pf growth 48h, Sm TGR block, HCV inhibitor, Pf growth 96h, SARS PLP yeast)
CCOC(=O)C1CCN(S(=O)(=O)c2ccc(C(C)(C)C)cc2)CC1	HCMV inh inconclusive, Pf growth 96h inconclusive
CCc1ccc(N2C(=O)c3cc(N4CCOCC4)c([N+](=O)[O-])cc3C2=O)cc1	Pf growth 96h 7.38µM (no result: HCMV inh)
Cc1csc(NC(=O)c2cccn2C)n1	none
CC[C@@]12C(=O)N(c3cccc(Br)c3)C(=O)N1[C@H](c1ccc(Br)cc1)[C@@H]1C(=O)N(C(C)(C)C)C(=O)[C@@H]12	Pf growth 48h 10µM, Pf growth 96h 4.7µM
Cc1cnc([N+](=O)[O-])n1CCOC(=O)NC(=O)c1ccccc1Cl	HCMV inh -65.6, HCV inhibitor inconclusive
Cc1nc2ccc(NC(=O)c3ccc(S(=O)(=O)N(C)C)cc3)cc2s1	Pf growth 48h inconclusive, HCV inhibitor inconclusive, Pf growth 96h inconclusive
C=CCNC(=O)c1oc2ccc(S(=O)(=O)N3CCC4(CC3)OCCO4)cc2c1C	Pf growth 48h inconclusive
Cc1ccc(-c2cnc(NC(=O)c3cccc(Br)c3)s2)c(C)c1	Pf growth 48h inconclusive, HCV inhibitor inconclusive
O=C(Nc1ccc(Cl)cc1)Nc1ccc(N2CCCC2)c(S(=O)(=O)Nc2ccccc2Cl)c1	HCMV inh -99, Pf growth 48h inconclusive, HCV inhibitor 5.6µM, Pf growth 96h inconclusive
CCc1nc2ccccc2nc1N1CCN(S(=O)(=O)c2ccc(Cl)cc2)CC1	Pf growth 48h inconclusive
CN(c1ccc(OCC(=O)Nc2nc3ccccc3s2)cc1)S(=O)(=O)c1ccccc1	HCMV inh inconclusive, Pf growth 48h inconclusive, HCV inhibitor inconclusive, Pf growth 96h 5.2µM
CCOc1cc(S(=O)(=O)NCc2ccncc2)ccc1Cl	HCMV inh -84, HCV inhibitor inconclusive
CCOC(=O)c1ccc(NC(=O)Cn2ncc(Cl)c(Cl)c2=O)cc1	HCMV inh -100, Pf growth 48h inconclusive, Sm TGR block 18µM, HCV inhibitor inconclusive
COc1ccc(C(=O)c2c[nH]c(C(=O)N=CN(C)C)c2)cc1	none
Cc1cc(C)n(CCC(=O)N=Nc2c(O)[nH]c3ccc(Br)cc23)n1	none
